Active and inactive are the calls of the source.

5 molecules from PubChem BioAssay can be followed below.

For one assay, the target named is Albumin (Bos taurus) (UniProt P02769). In words: bovine serum albumin binders on microarray, profiling panel, artefact control for SMM control protein annotation, biochemical, small-molecule microarray, Alexa647 label, 635/667 nm fluorescence (AID 1118).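 Further: score merges 667 nm emission intensity and signal-to-noise per printed compound spot.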 Conditions: BSA-A647 binding, fluorescence 635 nm, higher = more signal.
Albumin (Bos taurus), sequence (P02769 whole entry, looked up): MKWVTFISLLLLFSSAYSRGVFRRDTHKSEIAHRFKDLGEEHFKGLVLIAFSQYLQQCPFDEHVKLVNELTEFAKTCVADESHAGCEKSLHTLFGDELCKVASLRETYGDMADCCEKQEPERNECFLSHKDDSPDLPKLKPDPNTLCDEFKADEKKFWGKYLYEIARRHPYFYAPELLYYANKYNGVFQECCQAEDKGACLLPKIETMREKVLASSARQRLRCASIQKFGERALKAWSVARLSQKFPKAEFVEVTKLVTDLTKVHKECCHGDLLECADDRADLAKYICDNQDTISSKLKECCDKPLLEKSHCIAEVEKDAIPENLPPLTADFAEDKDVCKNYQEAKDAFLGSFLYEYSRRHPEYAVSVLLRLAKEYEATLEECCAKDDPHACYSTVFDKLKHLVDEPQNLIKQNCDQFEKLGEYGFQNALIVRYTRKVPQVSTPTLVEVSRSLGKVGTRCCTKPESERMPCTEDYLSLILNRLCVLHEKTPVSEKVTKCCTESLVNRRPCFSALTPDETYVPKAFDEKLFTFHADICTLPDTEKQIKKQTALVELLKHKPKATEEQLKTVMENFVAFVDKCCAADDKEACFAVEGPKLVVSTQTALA
Assay [1] is described as follows: small-molecule microarray binders of probe aXIP, primary screen, biochemical, NeuroSMM set, 635/667 nm fluorescence (AID 1119).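 Further: probe is the protein aXip251-270 applied at 1 µg/mL to compound-printed slides; binding of probe to printed compounds measured as 667 nm fluorescence plus signal to noise.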 Conditions: higher = more signal, called active from +8 up or from −8 down.
The nature of assay [2]: small-molecule binders of probe aNOTCH3, primary screen, biochemical, small-molecule microarray, 635/667 nm fluorescence (AID 1120).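 Further: probe is a biotin-tagged antibody raised against NOTCH3 rather than NOTCH3 protein; score merges spot fluorescence near 667 nm with spot signal to noise.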 Conditions: higher = more signal.
Assay [3] can be described thus: small-molecule binders of probe aNOTCH2, primary screen, biochemical, small-molecule microarray, 635/667 nm fluorescence (AID 1121).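 Further: score merges feature fluorescence read at 667 nm with its signal to noise.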 Conditions: higher = more signal.
The target of assay [4] is Carbonic anhydrase 2 (Homo sapiens) (UniProt P00918). Kind of assay: CAII small-molecule binders, profiling panel, biochemical, small-molecule microarray, Alexa647-labelled CAII (AID 1122). As to conditions: CAII-A647 binding fluorescence, higher = more signal.
Assay [5] is described as follows: COS7 lysate on small-molecule microarray, probe aHis, 635 nm (AID 1123).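 Further: z-score combines 667nm fluorescence intensity with signal-to-noise per printed compound spot.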 As to conditions: COS7 cell lysate, fluorescence, higher = more signal.
A short description of assay [6]: compound binding in COS7 lysate, probe aLAP1, primary screen, cell lysate, small-molecule microarray (AID 1124).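 Further: lysate comes from COS7 cells expressing LAP1 and is applied at 0.3 µg/mL; score merges spot fluorescence near 667 nm with signal-to-noise over triplicate slides.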 As to conditions: probe aLAP1, fluorescence, higher = more signal.
In a further assay the test system is Sam68 (KHDRBS1). In words: Sam68 small-molecule binders, primary screen, biochemical, small-molecule microarray, 635 nm fluorescence (AID 1125).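 Further: score merges 667 nm channel intensity with signal to noise over triplicate slides.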 As to conditions: small-molecule microarray binding, higher = more signal.
Assay [7] deals with Chordin-like protein 2 (CHRDL2). In words: CHRDL2 small-molecule binders, primary screen, biochemical, small-molecule microarray, 635 nm fluorescence (AID 1126).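 Further: printed compound slides probed with Chrdl2 protein at 4 µg/mL for 1 h at 4 C; score merges 667 nm emission intensity with signal to noise over three replicate slides.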 Conditions: small-molecule microarray binding, fluorescence 635 nm; higher = more signal.
In assay [8] the target is Concanavalin-A (Canavalia ensiformis) (UniProt P02866). In words: ConA small-molecule binders, primary screen, artefact control for SMM control protein annotation, biochemical, small-molecule microarray, Alexa647 label, 635 nm (AID 1127).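 Further: z combines 667 nm emission intensity with signal-to-noise across three replicate slides.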 Conditions: ConA-A647 binding fluorescence, higher = more signal.
Concanavalin-A (Canavalia ensiformis), sequence (P02866 whole entry, looked up): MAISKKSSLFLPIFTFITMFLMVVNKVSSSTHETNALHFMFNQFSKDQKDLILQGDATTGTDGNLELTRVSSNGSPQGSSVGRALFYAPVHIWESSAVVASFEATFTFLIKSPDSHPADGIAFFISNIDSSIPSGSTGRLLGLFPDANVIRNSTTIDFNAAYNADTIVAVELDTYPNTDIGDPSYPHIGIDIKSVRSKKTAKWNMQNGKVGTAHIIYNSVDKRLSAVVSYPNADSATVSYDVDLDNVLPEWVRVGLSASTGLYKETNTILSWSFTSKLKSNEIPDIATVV
A short description of assay [9]: anti-His antibody binders, primary screen, artefact control for SMM control protein annotation, biochemical, small-molecule microarray, 635 nm fluorescence (AID 1128).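 Further: score merges feature fluorescence with signal-to-noise for each printed compound spot.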 As to conditions: anti-His Alexa647 antibody binding, higher = more signal.
Assay [10] deals with Human papillomavirus type 1a E7 protein (residues 1-88). In words: HPV1a E7 small-molecule binders, primary screen, biochemical, small-molecule microarray, residues 1-88, 635 nm (AID 1129). Conditions: small-molecule microarray binding, fluorescence 635 nm; higher = more signal.
In assay [11] the target is Focal adhesion kinase 1 (Homo sapiens) (UniProt Q05397). Kind of assay: small-molecule microarray binders of FAK, primary screen, biochemical, 635/667 nm fluorescence, BSA, DTT (AID 1130).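 Further: composite of spot emission at 667 nm and signal to noise over triplicate slides.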 As to conditions: PTK2 binding, 635 nm fluorescence, higher = more signal.
Focal adhesion kinase 1 (Homo sapiens), sequence (Q05397 whole entry, looked up): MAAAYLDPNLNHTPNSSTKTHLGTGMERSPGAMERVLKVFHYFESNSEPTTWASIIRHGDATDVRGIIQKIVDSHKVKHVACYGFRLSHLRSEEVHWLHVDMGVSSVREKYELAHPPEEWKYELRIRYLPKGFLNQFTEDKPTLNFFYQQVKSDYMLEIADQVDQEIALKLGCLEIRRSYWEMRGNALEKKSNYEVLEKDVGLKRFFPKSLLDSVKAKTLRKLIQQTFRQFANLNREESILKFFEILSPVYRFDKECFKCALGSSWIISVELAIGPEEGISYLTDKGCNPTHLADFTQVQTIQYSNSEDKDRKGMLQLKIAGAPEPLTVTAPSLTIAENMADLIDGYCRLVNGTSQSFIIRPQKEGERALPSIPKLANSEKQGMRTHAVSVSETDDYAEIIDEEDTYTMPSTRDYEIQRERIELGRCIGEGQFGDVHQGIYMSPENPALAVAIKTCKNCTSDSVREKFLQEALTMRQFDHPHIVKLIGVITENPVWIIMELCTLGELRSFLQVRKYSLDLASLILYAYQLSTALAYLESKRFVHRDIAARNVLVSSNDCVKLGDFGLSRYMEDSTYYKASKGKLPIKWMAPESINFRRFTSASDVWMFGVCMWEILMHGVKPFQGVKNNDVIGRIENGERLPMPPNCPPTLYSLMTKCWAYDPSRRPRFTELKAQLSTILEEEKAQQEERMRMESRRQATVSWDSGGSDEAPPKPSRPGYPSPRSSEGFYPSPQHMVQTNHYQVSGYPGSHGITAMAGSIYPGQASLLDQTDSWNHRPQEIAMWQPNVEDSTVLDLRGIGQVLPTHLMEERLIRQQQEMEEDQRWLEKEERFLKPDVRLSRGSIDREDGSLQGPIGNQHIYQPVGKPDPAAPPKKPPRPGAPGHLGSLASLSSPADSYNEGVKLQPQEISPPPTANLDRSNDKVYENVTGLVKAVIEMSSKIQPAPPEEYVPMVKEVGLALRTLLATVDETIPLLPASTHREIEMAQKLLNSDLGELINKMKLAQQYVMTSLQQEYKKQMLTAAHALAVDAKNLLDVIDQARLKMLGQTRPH
For assay [12], the system named is Fibrinogen (Alexa647-labelled). Kind of assay: fibrinogen binders on compound microarrays, profiling panel, artefact control for SMM control-protein annotation, biochemical, small-molecule microarray, 635/667 nm fluorescence (AID 1131).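 Further: z-score merges 667 nm fluorescence with per-spot signal-to-noise over triplicate slides.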 As to conditions: fibrinogen-A647 binding fluorescence, higher = more signal.
The target of assay [13] is Follistatin (Homo sapiens) (UniProt P19883). Kind of assay: follistatin binders on small-molecule microarrays, primary screen, biochemical, small-molecule microarray, 635/667 nm fluorescence (AID 1132). Conditions: FST binding, 635 nm fluorescence, higher = more signal.
Follistatin (Homo sapiens), sequence (P19883 whole entry, looked up): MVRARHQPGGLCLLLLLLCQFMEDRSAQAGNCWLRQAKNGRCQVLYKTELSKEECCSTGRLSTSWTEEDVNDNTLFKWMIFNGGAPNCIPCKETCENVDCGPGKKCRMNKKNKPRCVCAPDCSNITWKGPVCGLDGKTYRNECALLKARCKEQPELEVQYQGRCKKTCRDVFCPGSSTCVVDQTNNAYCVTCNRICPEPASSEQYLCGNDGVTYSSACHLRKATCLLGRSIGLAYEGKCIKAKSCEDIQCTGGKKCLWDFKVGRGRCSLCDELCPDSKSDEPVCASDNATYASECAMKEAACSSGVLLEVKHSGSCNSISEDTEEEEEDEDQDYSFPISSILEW
Assay [14] has as its target Fibroblast growth factor 2 (Homo sapiens) (UniProt P09038). In words: FGF2 binders on small-molecule microarrays, primary screen, biochemical, small-molecule microarray, 635/667 nm fluorescence (AID 1133). As to conditions: small-molecule microarray binding, FGF2, fluorescence 635/667; higher = more signal.
The nature of assay [15]: mitochondrial membrane potential change in A549 cells, profiling panel, cell-based, JC-1 fluorescence, basal, 24 h, 100 nL (AID 1138).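 Further: A549 lung adenocarcinoma cells under basal conditions with no added stimulus; test concentration not given here.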 As to conditions: higher = more signal.
Another assay relates to Lefty1. Kind of assay: Lefty1 binders on small-molecule microarrays, primary screen, biochemical, small-molecule microarray, 635/667 nm fluorescence (AID 1139). Conditions: small-molecule microarray binding, fluorescence 635/667; higher = more signal.
The test system of assay [16] is wheat germ agglutinin (Triticum aestivum), Alexa647-labelled. Kind of assay: wheat germ agglutinin binders on compound microarrays, profiling panel, artefact control for SMM control-protein annotation, biochemical, small-molecule microarray, 635/667 nm fluorescence (AID 1140).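 Further: score merges 667 nm feature emission with signal to noise over triplicate slides.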 As to conditions: WGA-A647 binding, 635 nm fluorescence, higher = more signal.
The target in assay [17] is Luciferin 4-monooxygenase (Photinus pyralis) (UniProt P08659). In words: firefly luciferase enzyme inhibitors, primary screen, biochemical, luminescence, purified enzyme, 2006 set (AID 1141).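 Further: cell-free assay with purified firefly luciferase at 100 ng per well in PBS; test concentration not given here.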 As to conditions: SteadyGlo luminescence, 30 min, higher = more signal, called active from +8 up or from −8 down.
Luciferin 4-monooxygenase (Photinus pyralis), sequence (P08659 whole entry, looked up): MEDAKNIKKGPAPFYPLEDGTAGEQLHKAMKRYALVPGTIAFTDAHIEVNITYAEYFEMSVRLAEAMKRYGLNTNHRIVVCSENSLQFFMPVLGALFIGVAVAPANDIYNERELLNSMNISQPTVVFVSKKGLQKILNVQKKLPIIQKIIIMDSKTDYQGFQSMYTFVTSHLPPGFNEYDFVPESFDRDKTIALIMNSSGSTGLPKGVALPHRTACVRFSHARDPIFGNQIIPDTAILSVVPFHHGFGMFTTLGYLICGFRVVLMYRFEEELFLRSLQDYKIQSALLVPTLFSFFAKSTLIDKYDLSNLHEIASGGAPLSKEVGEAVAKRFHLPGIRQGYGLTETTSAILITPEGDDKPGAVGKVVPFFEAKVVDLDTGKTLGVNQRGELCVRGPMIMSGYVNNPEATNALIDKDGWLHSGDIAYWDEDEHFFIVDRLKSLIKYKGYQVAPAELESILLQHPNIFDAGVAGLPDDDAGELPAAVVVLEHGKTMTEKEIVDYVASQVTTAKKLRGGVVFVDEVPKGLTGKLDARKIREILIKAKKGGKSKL

Fibroblast growth factor 2 (Homo sapiens), sequence (P09038 whole entry, looked up): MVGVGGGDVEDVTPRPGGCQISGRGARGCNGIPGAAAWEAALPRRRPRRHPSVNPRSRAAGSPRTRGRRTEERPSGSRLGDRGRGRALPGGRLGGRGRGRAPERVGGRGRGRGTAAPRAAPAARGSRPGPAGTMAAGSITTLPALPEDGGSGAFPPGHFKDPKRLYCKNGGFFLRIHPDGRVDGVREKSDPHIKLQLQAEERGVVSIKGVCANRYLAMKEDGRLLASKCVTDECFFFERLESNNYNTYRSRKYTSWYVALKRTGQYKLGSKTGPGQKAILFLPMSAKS

Consider `COCCOC(=O)N1C(=O)[C@@]2(c3ccccc31)[C@H](c1ccc(OCCO)cc1)N1[C@H](c3ccccc3)[C@H](c3ccccc3)OC(=O)[C@H]1[C@@H]2C(=O)N1CCc2cc(OC)c(OC)cc2C1`, for which the composite z-score is 0.642 in the assay with Albumin (Bos taurus); 0.273 in assay [2]; -0.0021 in assay [3]; 0.641 in [4]; 2.4 in assay [5]; 1.43 in assay [6]. Further, the composite z-score in the assay on Sam68 (KHDRBS1) worked out at 1.28; in assay [7] it was 0.584; in assay [8], 1.16; in assay [9], 2.41; in assay [10], 1.2; in [11], 0.85. Further, the composite z-score was determined as 0.958 in assay [12]; 1.3 in assay [13]; 1.38 in assay [14]; 1.35 in the assay on Lefty1; 1.17 in assay [16]. Besides, the composite Z-score in assay [1] is 0.158 (inactive). Further, the z-score was -0.0272 in [15] and -0.603 (inactive) in [17].
Take `C=CCNC(=O)[C@H]1[C@@H]2C(=O)O[C@@H](c3ccccc3)[C@@H](c3ccccc3)N2[C@@H](c2ccc(OCCO)cc2)[C@]12C(=O)Nc1ccc(C#CCC(C(=O)OC)C(=O)OC)cc12`: the composite z-score with Albumin (Bos taurus) was 0.629; in [2], 0.116; in [3] it was 0.0022; in assay [4] it was 0.328; in [5], 1.92; in [6], 0.979. In addition, the composite z-score came to 1.3 in the assay with Sam68 (KHDRBS1); 1.24 in [7]; 1.12 in [8]; 2.47 in assay [9]; 1.2 in [10]; 0.413 in assay [11]. The composite z-score in assay [12] worked out at 0.858; in assay [13] it was 0.929; in [14] it was 0.826; in the assay on Lefty1, 0.385; in [16], 0.887. Moreover, in [1], the composite Z-score was 0.612 (inactive). The z-score is -0.765 in [15] and -0.275 (inactive) in [17].
As to `COCCOC(=O)N1C(=O)[C@@]2(c3ccccc31)[C@H](C(=O)N1CCc3cc(OC)c(OC)cc3C1)[C@H]1C(=O)O[C@H](c3ccccc3)[C@H](c3ccccc3)N1[C@@H]2c1ccc(O)cc1`, the composite z-score was 0.795 with Albumin (Bos taurus); -0.0072 in assay [2]; 0.0129 in assay [3]; 0.424 in assay [4]; 2.19 in assay [5]; 0.808 in assay [6]. Moreover, the composite z-score in the assay on Sam68 (KHDRBS1) is 1.31; in assay [7], 0.628; in assay [8] it was 1.17; in assay [9] it was 2.07; in assay [10], 1.18; in assay [11], 0.381. For the same molecule, the composite z-score turned out to be 0.864 in [12]; 1.09 in assay [13]; 1.26 in assay [14]; 0.788 with Lefty1; 0.74 in assay [16]. Moreover, in [1], the composite Z-score was 0.27 (inactive). For the same molecule, the results for the z-score in assay [15] and in assay [17] were 0.674 and -5.57 (inactive), respectively.
Turning to `COCC(=C=CC[C@H](O)c1ccccc1OCCO)CCO`, the composite z-score with Albumin (Bos taurus) is 0.003; in assay [2], -0.0048; in [3] it was -0.0475; in assay [4], 0.774; in assay [5] it was 0.969; in [6] it was 0.162. The composite z-score with Sam68 (KHDRBS1) is 0.853; in assay [7], -0.546; in [8], 0.298; in assay [9], -0.69; in assay [10] it was 0.268; in assay [11] it was 0.432. The composite z-score was 0.869 in assay [12]; 0.992 in [13]; 1.11 in assay [14]; 1.15 with Lefty1; 1.14 in assay [16]. For the same molecule, the composite Z-score in assay [1] was -0.325 (inactive). Moreover, the z-score in assay [15] is 0.417; in assay [17], 0.109 (inactive).
In the case of `Cc1ccc(/C=C/C=O)cc1`, the composite z-score with Albumin (Bos taurus) is 0.931; in assay [2] it was -0.217; in assay [3], -0.117; in assay [4], -0.287; in [5], 0.206; in [6], 0.127. The composite z-score in the assay with Sam68 (KHDRBS1) was -0.912; in assay [7], 0.24; in [8], -0.156; in assay [9] it was -0.0082; in assay [10], -0.872; in assay [11], -0.0083. Also, the composite z-score in [12] is 0.698; in [13], -0.186; in [14], -0.245; in the assay on Lefty1, -0.709; in assay [16] it was 0.0368. Further, the composite Z-score in assay [1] was 0.421 (inactive). Further, the figures for the z-score in [15] and in [17] were 0.843 and -1.19 (inactive), respectively.
